Screens as filed in PubChem.
A1 inh = A1 inhibition. MEF A1-2A-BIM cells, caspase-Glo luminescence, 3 h; percent of clofoctol signal, DMSO as zero. caspase activation, % (test concentration not listed). 0.51% of 21,000 active. AID 2241;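 active = most replicate scores above 10, or exactly half above 10 with mean activity above 10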;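 also: effector caspase 3 and 7 activity cleaving a DEVD luciferin substrate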
BJeLR viab HTS = BJeLR cell viability reduction | BJeLR fibroblasts viability, CellTiterGlo ATP luminescence, 48 h; HRASV12, hTERT and SV40 LT/ST transformed | viability loss activity score, % (no concentration beside the values) | 0.64% of 30,000 active | AID 2275; in the data active = viability loss activity score above about 50%;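 also: higher score means fewer live cells and less ATP luminescence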
Each line names hits and unclear results; the compound was inactive in the other large screens. Only some compounds are listed: those with a hit (about 0.9% of all), similar ones and a draw of the others.

COC(=O)CC(O)(CCCC(C)(C)O)C(=O)O[C@@H]1C(OC)=C[C@]23CCCN2CCc2cc4c(cc2[C@@H]13)OCO4 (stereo not given in full)	A1 inh 10 (no result: BJeLR viab HTS)
CCOC(=O)CN1C(=O)S/C(=C/c2cc(C)n(-c3cc(C)ccn3)c2C)C1=O	none (no result: A1 inh)
Cc1c(Cc2ccccc2)c(Cl)n2c(nc3ccccc32)c1C#N	BJeLR viab HTS 64
O=c1c(-c2ccc(Cl)cc2Cl)c(C(F)(F)F)oc2cc(O)ccc12	none (no result: A1 inh)
FC(F)(F)c1nc(NCCc2ccccc2)nc2c1CCCCC2	none (no result: A1 inh)
Cc1cccc(N2CCN(C(=O)C3CCCN(S(=O)(=O)c4cccc5nonc45)C3)CC2)c1C (stereo not given)	none (no result: A1 inh)
CC1OC(OC2C(CO)OC(OC(=O)[C@]34CCC(C)(C)CC3C3=CCC5[C@@]6(C)CC[C@H](OC7OC(C)C(OC8OCC(O)(COC9OCC(O)C(OC%10OCC(OC%11OCC(O)(CO)C%11O)C(O)C%10O)C9O)C8O)C(O)C7O)C(C)(C)C6CC[C@@]5(C)[C@]3(C)CC4)C(O)C2O)C(O)C(O)C1O (stereo not given in full)	A1 inh 12
COc1cc2ncnc(Nc3cccc(Br)c3)c2cc1OC	none
CC(=O)N[C@H]1[C@H](O[C@H]2CC[C@@]3(C)C(CC[C@]4(C)C3CC=C3[C@@H]5CC(C)(C)CC[C@]5(C(=O)OC5OCC(O)C(O)C5O)C(O)C[C@]34C)C2(C)C)O[C@H](COC2OCC(O)C(OC3OCC(O)C(O)C3O)C2O)[C@@H](O[C@@H]2O[C@@H](C)[C@H](O)[C@@H](O)[C@H]2O[C@@H]2O[C@@H](C)[C@H](O)[C@@H](O)[C@H]2O)[C@@H]1O (stereo not given in full)	A1 inh 35
O=S(=O)(c1ccc(-c2csc(Nc3ccc(Br)cc3)n2)cc1)N1CCCCC1	A1 inh 15
COc1cc(C2Nc3ccccc3S2)cc(OC)c1OC (stereo not given)	none
C=C1C(=O)O[C@@H]2C3C(=C(C)[C@@H](O)[C@@H](OC(=O)/C(=C/C)COC(C)=O)[C@@H]12)C(=O)[C@H]1O[C@@]31C (stereo not given in full)	BJeLR viab HTS 90
O=C1c2ccccc2C(=O)N1C(CO)C(O)c1ccccc1 (stereo not given)	none
CCc1ccc(/C=c2\sc3nc(C4COc5ccccc5O4)nn3c2=O)cc1 (stereo not given)	none
COc1ccc2[nH]c3c(=O)n(CC(=O)NCCc4ccc(OC)c(OC)c4)c(=S)[nH]c3c2c1	none
Cc1ccc(Oc2ncccc2NC(=O)c2ccc3c(c2)OCCCO3)c2c1CCC2	none
COc1ccc(N=C2C(=O)N3c4c(cc(C)cc42)C(C)=CC3(C)C)cc1	none (no result: A1 inh)
CC1(C)CC(=O)c2c(SCCOC(=O)c3ccccc3Cl)sc(C#N)c2C1	none
COc1ccc(CC(N)C(=O)N[C@H]2[C@@H](O)[C@H](n3cnc4c(N(C)C)ncnc43)O[C@@H]2CO)cc1 (stereo not given in full)	A1 inh 58
c1ccc2c(c1)NC(c1ccc3c(c1)OCO3)S2 (stereo not given)	BJeLR viab HTS 72
